Where “and” joins values, the source holds several entries; their conditions need not be identical. Equal entries are not always repeated. Records with an inconclusive call do not appear. More than one record can exist for a structure, and the calls need not agree. Calls of active or inactive are those of the source. The calls were made as follows: active = hit-call score of the fitted dose curve at least 0.9, where 1 is the maximum; inconclusive = response in the unintended direction; inactive = score below 0.9.
System: zebrafish Estrogen Receptor (ER2a), gene 317734
Assay: ATG_zfER2a_XSP2: Attagene TRANS-FACTORIAL Multi-Species (XSP2) HepG2 Assay for zebrafish Estrogen Receptor (ER2a) (AID 2283818);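 also: hits raise reporter mRNA so AC50 reflects activation of zebrafish ER2a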
Description: ATG_XSP2_multi-species_TRANS is a cell-based, multiplexed assay created by modifying the existing Attagene TRANS-FACTORIAL system to include a panel of nuclear receptors from some or all the following species: human (Homo sapiens), mouse (Mus musculus), frog (Xenopus laevis), zebrafish (Danio rerio), chicken (Gallus gallus), and turtle (Chrysemys picta). The ECOTOX-FACTORIAL format uses HepG2, a human liver cell line, with measurements taken at 24 hours after chemical dosing in a 24-well plate. Xsp2 included 3 nM 6-alpha-fluorotestosterone and 1.5 nM norgestrel to stimulate the androgen receptor.ATG_zfER2a_XSP2 is one of 29 assay components measured or calculated from the ATG_XSP2_multi-species_TRANS assay. It is designed to make measurements of mRNA induction, a form of inducible reporter, as detected with fluorescence intensity signals by Reverse transcription polymerase chain reaction (RT-PCR) and Capillary electrophoresis technology.The assay endpoint ATG_zfER2a_XSP2 was analyzed in the positive analysis fitting direction relative to DMSO as the negative control and baseline of activity. Using a type of inducible reporter, measures of mRNA for gain-of-signal activity can be used to understand the reporter gene at the transcription factor-level as they relate to the gene ER. Furthermore, this assay endpoint can be referred to as a primary readout, because this assay has produced multiple assay endpoints where this one serves a reporter gene function. To generalize the intended target to other relatable targets, this assay endpoint is annotated to the nuclear receptor intended target family, where the subfamily is steroidal.
Human liver HepG2 cells are transiently transfected with multiple reporter transcription units (MRTUs) in 6-well plates using FuGene 6 reagent (Roche; 3 ml FuGene/1 mg DNA). The MRTU constructs are regulated by a cis-regulating element (promoter). […] A major difference between the CIS and TRANS system is that in CIS activities of endogenous TFs are measured, whereas the TRANS assay evaluates changes in activities of exogenous, chimeric NR-Gal4 proteins. […] At the end of 24 hour incubation, total RNA was isolated using TriZol reagent (Invitrogen). The isolated RNA is then reverse-transcribed using oligo(dT) primer and Mo-MLV reverse transcriptase (Invitrogen) with DNAse I (Ambion) treatment for 30 min. The one-tenth of the produced cDNA was amplified by PCR using Taq DNA polymerase (Invitrogen) and two reporter sequence-specific primers. The PCR products were fluorescently labeled by primer extension with 6-arboxyfluorescein (6-FAM) 5'-labeled reporter sequence-specific primer (2 min at 95 C, 20 s at 68 C and 10 min at 72 C) and these products were digested with 5U of HpaI (New England Biolabs) for 2h at 37 C. The fragments were purified using Qiaquick PCR columns (Qiagen), analyzed on an ABI 3130xL genetic analyzer (Applied Biosystems) with peak positions identified by using a set of X-rhodamine (ROX)-labeled MapMarker1000 molecular weight standards (BioVentures). The raw capillary electrophoresis data was processed using Attagraph software (Attagene).

| SMILES | outcome | AC50 |
| --- | --- | --- |
| CC1(C)CCC(Cc2ccc(Cl)cc2)C1(O)Cn1cncn1 (stereo not given) | inactive | – |
| O=S(=O)(c1ccc(Cl)cc1)c1ccc(Cl)cc1 | inactive | – |
| CC12CC1(C)C(=O)N(c1cc(Cl)cc(Cl)c1)C2=O (stereo not given) | inactive | – |
| C[C@]12CC[C@H](O)CC1=CC[C@@H]1[C@@H]2CC[C@]2(C)C(=O)CC[C@@H]12 | – | 2.39 µM (active) and 1.46 µM (active) |
| CC(C)(C)CC(C)(C)c1ccc(O)cc1 | inactive | – |
| C[C@]12CCC(=O)C[C@@H]1CC[C@@H]1[C@@H]2CC[C@]2(C)[C@@H](O)CC[C@@H]12 | inactive | – |
| Oc1ccc(-c2ccccc2)cc1 | – | 2.6 µM (active) and 1.43 µM (active) |
| COP(=O)(OC)O/C(=C\Cl)c1cc(Cl)c(Cl)cc1Cl | inactive | – |
| CC(=O)C=C(C)C | inactive | 46.7 µM (active) |
| Clc1ccc(C2(Cn3cncn3)CC(Br)CO2)c(Cl)c1 (stereo not given) | inactive | 37.4 µM (active) |
| CC(C)C1CCC(Cc2ccc(Cl)cc2)C1(O)Cn1cncn1 (stereo not given) | inactive | – |
| C[C@H]1CCCC(=O)CCC/C=C/c2cc(O)cc(O)c2C(=O)O1 | – | 24.6 nM (active) and 6.41 nM (active) |
| CC(C)(C)c1cc(O)ccc1O | – | 43.8 µM (active) |

Source: PubChem BioAssay (EPA / NIEHS)
